# Source: PMC5540273 (PLoS ONE, 2017)
# Several values for one entry are separate records, joined by “and”; a condition that tells them apart may be missing. Equal entries are not always repeated. Where two headings read alike, the source gives them in different places.
# Tests used:
# ERK4 = tested on: T1, ERK4; details: concentration: 1 μM, replicates: in singlicate; n = 1
# T1 construct: gene MAPK4
# ERK5 = tested on: T2, ERK5; details: concentration: 1 μM, replicates: in singlicate; n = 1
# T2 construct: gene MAPK7
# ERK8 = tested on: T3, ERK8; details: concentration: 1 μM, replicates: in singlicate, n = 1
# T3 construct: gene MAPK15
# ERN1 = details: concentration: 1 μM, replicates: in singlicate; n = 1
# FAK = tested on: T4, FAK; details: concentration: 1 μM, replicates: in singlicate; n = 1
# T4 construct: gene PTK2
# FER = details: concentration: 1 μM, replicates: in singlicate, n = 1
# FES = details: concentration: 1 μM, replicates: in singlicate, n = 1
# FGFR1 = details: concentration: 1 μM, replicates: in singlicate; n = 1
# FGFR2 = details: concentration: 1 μM, replicates: in singlicate; n = 1
# FGFR3 = details: concentration: 1 μM, replicates: in singlicate, n = 1
# FGFR4 = details: concentration: 1 μM, replicates: in singlicate; n = 1
# FGR = details: concentration: 1 μM, replicates: in singlicate, n = 1
# FLT1 = details: concentration: 1 μM, replicates: in singlicate, n = 1
# FLT3-autoinhibited = details: concentration: 1 μM, replicates: in singlicate, n = 1
# FLT3 = details: concentration: 1 μM, replicates: in singlicate, n = 1
# FLT4 = details: concentration: 1 μM, replicates: in singlicate; n = 1
# FRK = details: concentration: 1 μM, replicates: in singlicate, n = 1
# FYN = details: concentration: 1 μM, replicates: in singlicate, n = 1
# GAK = details: concentration: 1 μM, replicates: in singlicate, n = 1
# GCN2(Kin.Dom.2,S808G) = tested on: T5, GCN2(Kin.Dom.2,S808G); details: concentration: 1 μM, replicates: in singlicate, n = 1
# T5 construct: gene EIF2AK4
# 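Further: KINOMEscan kinase panel screen.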
smiles,measurement,setting,value
Fc1ccc(Nc2nccc(-c3c(-c4ccc(Cl)cc4)nn4ncccc34)n2)cc1F [GW829058],%Inh,ERK4,23%
same,%Inh,ERK5,0%
same,%Inh,ERK8,0%
same,%Inh,ERN1,48%
same,%Inh,FAK,17%
same,%Inh,FER,9%
same,%Inh,FES,19%
same,%Inh,FGFR1,13%
same,%Inh,FGFR2,15%
same,%Inh,FGFR3,9%
same,%Inh,FGFR4,5%
same,%Inh,FGR,12%
same,%Inh,FLT1,8%
same,%Inh,FLT3-autoinhibited,14%
same,%Inh,FLT3,40%
same,%Inh,FLT4,1%
same,%Inh,FRK,32%
same,%Inh,FYN,7%
same,%Inh,GAK,14%
same,%Inh,"GCN2(Kin.Dom.2,S808G)",3%
Nc1nc(-c2ccccn2)c(-c2ccnc3ccccc23)s1 [GW548057],%Inh,ERK4,31%
same,%Inh,ERK5,4%
same,%Inh,ERK8,0%
same,%Inh,ERN1,14%
same,%Inh,FAK,0%
same,%Inh,FER,8%
same,%Inh,FES,0%
same,%Inh,FGFR1,0%
same,%Inh,FGFR2,0%
same,%Inh,FGFR3,16%
same,%Inh,FGFR4,0%
same,%Inh,FGR,9%
same,%Inh,FLT1,34%
same,%Inh,FLT3-autoinhibited,0%
same,%Inh,FLT3,0%
same,%Inh,FLT4,0%
same,%Inh,FRK,0%
same,%Inh,FYN,11%
same,%Inh,GAK,47%
same,%Inh,"GCN2(Kin.Dom.2,S808G)",0%
O=C(Nc1ccccc1)Nc1ccc(Oc2ccc3nccn3n2)cc1,%Inh,ERK4,0%
same,%Inh,ERK5,1%
same,%Inh,ERK8,14%
same,%Inh,ERN1,100%
same,%Inh,FAK,0%
same,%Inh,FER,0%
same,%Inh,FES,0%
same,%Inh,FGFR1,0%
same,%Inh,FGFR2,8%
same,%Inh,FGFR3,15%
same,%Inh,FGFR4,63%
same,%Inh,FGR,19%
same,%Inh,FLT1,51%
same,%Inh,FLT3-autoinhibited,0%
same,%Inh,FLT3,25%
same,%Inh,FLT4,6%
same,%Inh,FRK,0%
same,%Inh,FYN,0%
same,%Inh,GAK,0%
same,%Inh,"GCN2(Kin.Dom.2,S808G)",16%
FC(F)(F)c1ccc(-c2nn3ncccc3c2-c2ccnc(Nc3cccc(C(F)(F)F)c3)n2)cc1 [GW828205],%Inh,ERK4,0%
same,%Inh,ERK5,0%
same,%Inh,ERK8,0%
same,%Inh,ERN1,0%
same,%Inh,FAK,9%
same,%Inh,FER,2%
same,%Inh,FES,7%
same,%Inh,FGFR1,33%
same,%Inh,FGFR2,100%
same,%Inh,FGFR3,8%
same,%Inh,FGFR4,3%
same,%Inh,FGR,58%
same,%Inh,FLT1,12%
same,%Inh,FLT3-autoinhibited,0%
same,%Inh,FLT3,0%
same,%Inh,FLT4,8%
same,%Inh,FRK,0%
same,%Inh,FYN,0%
same,%Inh,GAK,0%
same,%Inh,"GCN2(Kin.Dom.2,S808G)",0%
Nc1nc(-c2cccnc2)c(-c2ccnc3ccccc23)s1 [GW684083],%Inh,ERK4,12%
same,%Inh,ERK5,0%
same,%Inh,ERK8,0%
same,%Inh,ERN1,0%
same,%Inh,FAK,0%
same,%Inh,FER,24%
same,%Inh,FES,0%
same,%Inh,FGFR1,4%
same,%Inh,FGFR2,20%
same,%Inh,FGFR3,21%
same,%Inh,FGFR4,0%
same,%Inh,FGR,24%
same,%Inh,FLT1,29%
same,%Inh,FLT3-autoinhibited,0%
same,%Inh,FLT3,16%
same,%Inh,FLT4,0%
same,%Inh,FRK,5%
same,%Inh,FYN,12%
same,%Inh,GAK,77%
same,%Inh,"GCN2(Kin.Dom.2,S808G)",24%
COc1ccc(-c2nc3n(c2-c2ccncc2)CCC3)cc1 [SKF-104493],%Inh,ERK4,0%
same,%Inh,ERK5,0%
same,%Inh,ERK8; 1 µM,6% and 11%
same,%Inh,ERN1,0%
same,%Inh,FAK,0%
same,%Inh,FER; 1 µM,0% and 33%
same,%Inh,FES; 1 µM,10% and 0%
same,%Inh,FGFR1,0%
same,%Inh,FGFR2,0%
same,%Inh,FGFR3; 1 µM,0% and 9%
same,%Inh,FGFR4,8%
same,%Inh,FGR; 1 µM,19% and 8%
same,%Inh,FLT1; 1 µM,6% and 11%
same,%Inh,FLT3-autoinhibited; 1 µM,22% and 0%
same,%Inh,FLT3; 1 µM,9% and 0%
same,%Inh,FLT4,0%
same,%Inh,FRK; 1 µM,5% and 0%
same,%Inh,FYN; 1 µM,0% and 28%
same,%Inh,GAK; 1 µM,13% and 41%
same,%Inh,"GCN2(Kin.Dom.2,S808G); 1 µM",27% and 0%
CC(C)(C)c1ccc(-n2cnc3c(N)ncnc32)cc1 [SKF-97263],%Inh,ERK4,0%
same,%Inh,ERK5,0%
same,%Inh,ERK8,48%
same,%Inh,ERN1,6%
same,%Inh,FAK,0%
same,%Inh,FER,13%
same,%Inh,FES,13%
same,%Inh,FGFR1,12%
same,%Inh,FGFR2,20%
same,%Inh,FGFR3,15%
same,%Inh,FGFR4,10%
same,%Inh,FGR,30%
same,%Inh,FLT1,7%
same,%Inh,FLT3-autoinhibited,17%
same,%Inh,FLT3,6%
same,%Inh,FLT4,15%
same,%Inh,FRK,0%
same,%Inh,FYN,2%
same,%Inh,GAK,9%
same,%Inh,"GCN2(Kin.Dom.2,S808G)",11%
COc1cc2ncnc(Nc3ccc(OCc4ccccc4Br)c(Cl)c3)c2cc1OC.Cl [GI261590],%Inh,ERK4,32%
same,%Inh,ERK5,0%
same,%Inh,ERK8,0%
same,%Inh,ERN1,0%
same,%Inh,FAK,0%
same,%Inh,FER,18%
same,%Inh,FES,25%
same,%Inh,FGFR1,0%
same,%Inh,FGFR2,38%
same,%Inh,FGFR3,12%
same,%Inh,FGFR4,9%
same,%Inh,FGR,43%
same,%Inh,FLT1,23%
same,%Inh,FLT3-autoinhibited,0%
same,%Inh,FLT3,0%
same,%Inh,FLT4,0%
same,%Inh,FRK,6%
same,%Inh,FYN,0%
same,%Inh,GAK,0%
same,%Inh,"GCN2(Kin.Dom.2,S808G)",24%
Nc1nc(-c2ccc3c(N)n[nH]c3c2)cc(N2CCCCC2)n1 [GSK2228768],%Inh,ERK4,2%
same,%Inh,ERK5,0%
same,%Inh,ERK8,0%
same,%Inh,ERN1,7%
same,%Inh,FAK,0%
same,%Inh,FER,10%
same,%Inh,FES,0%
same,%Inh,FGFR1,0%
same,%Inh,FGFR2,0%
same,%Inh,FGFR3,0%
same,%Inh,FGFR4,0%
same,%Inh,FGR,12%
same,%Inh,FLT1,24%
same,%Inh,FLT3-autoinhibited,0%
same,%Inh,FLT3,0%
same,%Inh,FLT4,1%
same,%Inh,FRK,0%
same,%Inh,FYN,18%
same,%Inh,GAK,0%
same,%Inh,"GCN2(Kin.Dom.2,S808G)",0%
COc1ccc(NC(=O)c2ccc(-c3cc(-c4nnc(C)o4)ccc3C)cc2)cc1 [GW595885],%Inh,ERK4,0%
same,%Inh,ERK5,0%
same,%Inh,ERK8,0%
same,%Inh,ERN1,0%
same,%Inh,FAK,0%
same,%Inh,FER,6%
same,%Inh,FES,0%
same,%Inh,FGFR1,0%
same,%Inh,FGFR2,0%
same,%Inh,FGFR3,16%
same,%Inh,FGFR4,0%
same,%Inh,FGR,10%
same,%Inh,FLT1,19%
same,%Inh,FLT3-autoinhibited,0%
same,%Inh,FLT3,0%
same,%Inh,FLT4,0%
same,%Inh,FRK,10%
same,%Inh,FYN,6%
same,%Inh,GAK,0%
same,%Inh,"GCN2(Kin.Dom.2,S808G)",14%
